Laboratory results taken from PubChem BioAssay (NCI).
“And” between values parts separate entries of the source, which are not always exact repeats. Equal values may be shown once. About 83,000 compounds went through this panel and 20% of them were active in at least one assay; those are over-represented in the sample as a whole.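 Assay: single dose, 48 h. Readout: percent growth (0 = no net growth; negative = cell death). Active: <10.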 Values without a mark were called inactive. The source made the active and inactive calls.

System: MDA-MB-468 breast
Test: NCI-60 one-dose screen, 48 h (100 = growth as untreated, 0 = no growth, -100 = all killed)
Conditions: 10 µM unless noted

| SMILES | growth |
| --- | --- |
| COc1ccccc1/C=C/C(=O)CCC(=O)O | 124% |
| CCOc1cc2c(Cl)ncnc2c(OCC)c1OCC | -51.3% (active) |
| c1ccc2oc(-c3cnc4nonc4n3)cc2c1 | 98.9% |
| Nc1nc(=O)n([C@H]2C[C@H](O)[C@@H](CO)O2)cc1C=O | 107% |
| CC(C)(C)c1cc(C=O)cc(C(C)(C)C)c1O | 94.9% |
| C=C1C(=O)O[C@H]2[C@H]1CC/C(COC(=O)c1cc3cc(Cl)ccc3[nH]1)=C\CC[C@@]1(C)O[C@@H]21 | -59.6% (active) |
| COc1ccc(N2CCC(=S)NC2=S)cc1 | 97.7% |
| C=C[C@@H]1C[C@H](O)Cc2cc(F)ccc2N1 | 88.7% |
| CCOc1ccccc1/C=N\N=C(N/N=C/c1ccccc1OCC)N/N=C/c1ccccc1OCC | -30.4% (active) |
| CCOC(=O)c1c(C)[nH]c(C(=O)CCC(=O)OC)c1C | 114% |
| CN(C)CCn1cc(-c2ccc3c(Nc4ccc(CC(=O)Nc5cccc(F)c5)cc4)ncnc3c2)cn1 | -82.9% [30 µM] (active) |
| O=S(=O)(Nc1nccs1)c1ccc(Nc2nc(-c3ccncc3)cs2)cc1 | 101% |
| CCCc1nn(C)c2c(=O)[nH]c(-c3cc(S(=O)(=O)N4CCN(C)CC4)ccc3OCC)nc12 | 110% |
| CC(C)C(C)C(N)C(=O)O (centres undefined) | 107% |
| OC(COc1ccccc1)CN1CCN(c2ccc(Cl)cc2)CC1 (centres undefined) | 104% |
| CCOC(=O)c1c(Cl)c2c(n1Cc1ccc(OC)cc1)-c1oncc1CCC2 | 101% |
| O=C(Nc1ccc(OCc2nnc(-c3ccccc3)o2)c(F)c1)Nc1ccc(Cl)c(Cl)c1 | 26.3% |
| COC(=O)c1ccc2[nH]c(O)c(C(=Nc3ccc(N(C)C(=O)CN4CCN(C)CC4)cc3)c3ccc(OC)cc3)c2c1 | 64.5% |
| C#CCn1cnc2cnc(Nc3cccc(NC(=O)C=C)c3)nc21 | 55.1% [6.25 µM] |
| COc1ccc(Cn2c(SC)nc(=O)n(Cc3ccc(Cl)cc3)c2=O)cc1 | 107% |

| SMILES | growth |
| --- | --- |
| Cn1cc(-c2nn3cc(-c4ccncc4)nc3s2)c2cc(F)ccc21 | 54.6% |
| S=C(NCc1ccccc1)NCc1ccccc1 | 101% |
| O=C(Nc1cc(F)cc2cccnc12)c1cnc(N2CCNCC2)cn1 | -5.12% (active) |
| CCCO/N=C/c1ccccn1 | 115% and 120% |
| O=C(O)CN1C(=O)CCC1=O | 108% |
| O=C(Nc1cccc(Cl)c1)c1ccc(Cl)cc1Cl | 96.9% |
| COc1ccc(C2=CC(c3ccc(OC)cc3Br)N3C=CSC3=N2)cc1 (centres undefined) | 17.4% |
| C/C=C(/C)C(=O)O[C@@H]1CC(C)(C)CC2C34OC(=O)[C@@]21CC[C@@]3(C)[C@]1(C)CCC2C(C)(C)C(=O)CC[C@]2(C)C1C[C@@H]4Cl (some centres undefined) | 80.5% |
| O=C(Cc1ccc(NC(=O)c2cccc(Cl)c2)cc1)NCc1ccccc1 | 39% |
| COc1ccc(-c2cc(-c3nnc(SC/C(=N\O)c4ccccc4)n3-c3ccccc3)c3ccccc3n2)cc1 | 107% |
| N#C/C(=C\c1ccc(-c2ccccc2F)o1)c1nc(-c2ccco2)cs1 | -11% (active) |
| C#CCCCCCCC[C@@H]1OC(=O)[C@H]([C@@H](C)CC)NC(=O)[C@@H]([C@@H](C)CC)NC(=O)CC(=O)[C@@H]1C | 101% |
| COc1ccc(-c2coc3c(CO)c(O)ccc3c2=O)cc1 | 82.9% |
| O=c1/c(=C\c2ccc(-c3ccccc3)o2)sc2nc(-c3ccccc3)nn12 | 124% |
| O=C(Nc1ccc(OS(=O)(=O)Cc2ccccc2)cc1)C12CC3CC(CC(C3)C1)C2 | 66.6% |
| CCCCCCCC(=O)Nc1nc2[nH]c(CN3CCN(Cc4cccc(I)c4)CC3)c(CN3CCN(Cc4cccc(I)c4)CC3)c2c(=O)[nH]1 | -85.6% (active) |
| CO[C@H](C(=O)N[C@@H](CCCCNC(=O)OCc1ccccc1)C(=O)OC(C)(C)C)[C@@H]1Cc2cc3cc(OC4CC(OC5CC(O)C(O)C(C)O5)C(O)C(C)O4)c(C)c(O)c3c(O)c2C(=O)[C@H]1OC1CC(OC2CC(OC3CC(C)(O)C(O)C(C)O3)C(O)C(C)O2)C(O)C(C)O1 (some centres undefined) | -37.5% (active) |
| CCOC(=O)C1=C(N)Oc2c(sc3c(C)cccc23)C1c1ccc(Cl)cc1 (centres undefined) | -2.2% (active) |
| COC(=O)/C(=C\c1ccc(OC)cc1)C(=O)N1c2ccccc2Sc2ccccc21 | 76.1% |
